Assay outcomes (PubChem BioAssay)
PrPC surface inh = inhibitors of human cell surface prion protein PrPC; TR-FRET read-out; inhibition, % at 13.8 µM; P04156; 370,000 tested, 0.43% active; AID 720596; in the data active = inhibition above about 24%; also: 0% = median of the test wells and 100% = reference compound wells
DUSP3 inh = inhibitors of human VHR1 phosphatase (DUSP3); P51452; recombinant VHR phosphatase, pNPP absorbance; inhibition, % at 13.3 µM; 290,000 tested, 0.52% active; AID 1654; in the data active = inhibition above about 50%
Target sequence (P51452 whole entry, looked up): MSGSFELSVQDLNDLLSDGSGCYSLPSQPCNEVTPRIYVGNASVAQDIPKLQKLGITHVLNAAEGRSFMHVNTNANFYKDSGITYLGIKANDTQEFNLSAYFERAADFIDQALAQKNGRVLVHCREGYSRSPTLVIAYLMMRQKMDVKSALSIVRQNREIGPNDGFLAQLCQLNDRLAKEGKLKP
Yp Topo-I inh = blocks Yersinia pestis topoisomerase I activity. Y. pestis Topo-I cleavage product accumulation, plate reader. activity, % at 10 µM. 360,000 tested, 0.064% active; in the data active = activity above about 50%, passing the limit was not always enough
Vc quorum ag-1 = induces V. cholerae light production without autoinducers; V. cholerae BH1578 lux reporter, luminescence, 6 h; activation, % at 18.7 µM; 350,000 tested, 0.16% active; in the data active = activation mostly above about 9.7%, no sharp cut-off
CCHFV vOTU inh = blocks the CCHF virus ovarian tumor domain protease; inhibition, % at 11.5 µM; CCHFV vOTU protease, Pep-AMC fluorescence; 370,000 tested, 0.55% active; in the data active = inhibition above about 30%; also: 0% = vehicle wells with enzyme and 100% = no enzyme wells
MazF activator = increases E. coli MazEF RNase cleavage of RNA. activation, % at 20 µM. FAM/BHQ RNA-DNA oligo cleavage fluorescence, 5 h. P0AE70. 350,000 tested, 0.32% active; in the data active = activation above about 50%
Target sequence (P0AE70 whole entry, looked up): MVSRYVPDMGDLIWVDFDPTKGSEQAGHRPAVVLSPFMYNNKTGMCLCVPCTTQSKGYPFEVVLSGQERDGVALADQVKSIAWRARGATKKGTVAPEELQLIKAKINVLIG
Vc quorum ag-2 = quorum light induction in BH1578 reporter strain; shares compounds with Vc quorum ag-1; V. cholerae BH1578 lux reporter, luminescence, 6 h; activation, % at 50 µM; 620 tested, under 10 active; AID 602243; call rule not given here
* marks the source's active call; other numbers are inactive results; i = inactive; nt = not tested or not shown; + = active, no number. Most compounds without a hit are left out; they make up all but 1.8% or so of the library.

SMILES	PrPC surface inh	DUSP3 inh	Yp Topo-I inh	Vc quorum ag-1	CCHFV vOTU inh	MazF activator	Vc quorum ag-2
CC(C)CCN1CC(C(=O)N2CCN(c3ccc(F)cc3)CC2)CC1=O (centres undefined)	-1	13	2	17*	2	5	0
COc1ccc(CNC(=O)CSc2nc3c(oc4ccccc43)c(=O)n2CC2CCCO2)cc1 (centres undefined)	-4	nt	-2	14	5	0	0
CN(CC(=O)Nc1ccccc1Cl)C(=O)c1cccc(-n2cccc2)c1	-4	nt	-1	14	-2	-2	0
O=C(O)c1ccc(N=Cc2c(O)ccc3ccccc23)cc1	-4	-8	-13	0	-4	0	nt
c1cn2cc(CN3CCOCC3)nc2s1	2	5	4	12	-17	4	0
Cc1c(C(=O)c2ccc(F)cc2F)c2ccccn2c1CCc1ccccn1	-11	nt	27	12	24	4	0
Cn1c(CNc2cccc(Cl)c2)nnc1SCC(=O)OC1CCCCC1	-1	14	35	17*	10	-6	0
CN(C1CCCCC1)S(=O)(=O)CCNC(=O)c1ccccc1	-1	nt	13	14	-2	3	0
CC(C)Oc1ccc(OCCCN2CCCCCC2)cc1	2	19	2	14	-6	5	0
CC(C)(C)c1ccc(C(=O)OCC(=O)NC2CC2)cc1	3	nt	3	26	-13	1	18
COc1ccc(CNC(=O)C(C#N)c2nc3ccccc3nc2N2CCN(C)CC2)cc1 (centres undefined)	-11	8	14	0	3	0	nt
CC(C)CCn1c(O)c(N=Nc2ccccn2)c2ccccc21	3	7	18	-1	6	-17	nt
COc1ccc(OCC(=O)Nc2ccccc2OC(F)F)cc1	-1	6	7	-5	0	5	nt
CC1(C(=O)N2CCN(c3ccc([N+](=O)[O-])cc3)CC2)CC1(Cl)Cl (centres undefined)	-21	5	3	25	2	11	2
O=c1oc2c(CN3CCOCC3)c(O)c(Cl)cc2c2c1CCC2	5	3	-9	31*	-232	nt	4
O=C(COc1ccc(Br)cc1Br)NC(=S)Nc1cccc(CO)c1	5	9	-1	i	1	-18	nt
CC(C)C[C@@H]1COc2cc(Br)ccc2S(=O)(=O)N1Cc1cn(CC2CCCCC2)nn1	-3	nt	nt	nt	-2	nt	nt
NC(=O)c1c(NC(=O)c2ccccc2)sc2c1CCN(Cc1ccccc1)C2	0	6	-7	-2	-2	116*	nt
COc1ccccc1Nc1nc(NCc2ccco2)c2ccccc2n1	8	1	-13	0	-2	1	nt
CN(CC(=O)NCCN1CCOCC1)S(=O)(=O)c1ccc(Cl)cc1	-11	nt	-4	37*	-9	-12	1
CC(OC(=O)CCN1C(=O)C2CC=CCC2C1=O)C(=O)Nc1ccc(F)cc1 (centres undefined)	-2	nt	-5	0	1	6	nt
Fc1ccc(NCc2cn3ccccc3n2)cc1	0	-2	2	17*	7	-1	1
CCOc1ccc(Nc2nc3c(c(=O)[nH]2)CCCC3)cc1	2	-1	-3	145*	13	9	885
C/C(=N/NC(=O)c1nnn(-c2nonc2N)c1COc1ccccc1)c1ccccc1Cl	0	57*	-4	0	21	5	nt
Clc1ccc(CNCCc2ccc3c(c2)OCO3)cc1	5	0	4	i	6	6	nt
CCCNC(=O)COC(=O)/C=C/c1ccc(C)o1	-6	14	5	+	12	3	i
COC(=O)[C@H](C(C)C)N(CCCc1cn(Cc2ccccc2)nn1)S(=O)(=O)c1ccccc1Br	-1	nt	nt	nt	9	nt	nt
